About 5,800 (36%) of roughly 16,000 compounds were called active. About 23% were inconclusive and are not listed. This is one part of the list. Unmarked numbers belong to inactive results. The call rests on the fitted dose curve; in most records, active means well fitted curve in the direction sought with a large enough effect; inconclusive means small, poorly fitted or top-dose-only effect, or effect the other way; inactive means no such curve, though single readings can be large or run the other way.
On the % scale 0 is the no-effect control and ±100 the full control effect.

Sequence of Cytochrome P450 2C19 (Homo sapiens) (P33261 whole entry, looked up): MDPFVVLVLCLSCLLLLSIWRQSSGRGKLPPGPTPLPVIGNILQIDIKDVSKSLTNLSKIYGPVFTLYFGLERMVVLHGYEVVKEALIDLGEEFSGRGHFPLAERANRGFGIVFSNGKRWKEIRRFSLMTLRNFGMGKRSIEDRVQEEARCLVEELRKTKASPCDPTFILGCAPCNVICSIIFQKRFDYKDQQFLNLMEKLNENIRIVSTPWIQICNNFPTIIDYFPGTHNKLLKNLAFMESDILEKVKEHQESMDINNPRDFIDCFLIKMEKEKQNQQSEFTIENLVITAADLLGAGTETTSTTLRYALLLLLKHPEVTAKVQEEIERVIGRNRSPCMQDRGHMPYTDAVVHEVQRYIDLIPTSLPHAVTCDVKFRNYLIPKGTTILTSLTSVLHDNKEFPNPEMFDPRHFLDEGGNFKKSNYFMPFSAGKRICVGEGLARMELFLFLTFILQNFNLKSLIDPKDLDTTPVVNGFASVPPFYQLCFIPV

The assay has as its target Cytochrome P450 2C19 (Homo sapiens) (UniProt P33261). Briefly: Cytochrome panel assay with activity outcomes. As to conditions: recombinant CYP, pro-luciferin dealkylation, luminescence, p450-cyp2c19; series mostly up to 57.1 µM; activity, negative = inhibition: at the top concentration.
As to `COC(Cc1nnc(SC)n1-c1ccc(Cl)cc1)OC`, the “activity, negative = inhibition” value was -9.57%.

Take `Cc1ccc(C(C)C)n1C(=O)OC(C)(C)C`: the “activity, negative = inhibition” value was 4.81% [at 11.4 µM]. Regarding `CC(C)=CCC/C(C)=C/CO/N=C1/C[C@@H](O)[C@@H](O)[C@@H]2[C@H]3C(=O)N(c4ccc(F)cc4F)C(=O)[C@@H]3CC[C@@H]12`, the activity, negative = inhibition is -9.14% [at 11.4 µM].

As to `CN(C)CCCN1CC(C(=O)O)CC1=O` (stereo unspecified), the “activity, negative = inhibition” value was 4.71%. As for `CCOC(=O)c1c(NC(=O)CSc2nnc(C)s2)sc2c1CCCCC2`, the AC50 was 2.24 µM (active). For `CCn1c(=O)cc(OCC(=O)Nc2cccnc2)c2ccccc21`, the “activity, negative = inhibition” value is -27.8%. Same read-out and setting: under `COc1ccccc1CN1CCC2(CC1)CCN(C(=O)c1ccco1)CC2` stands -17.8%; under `CC1CCCC(C)N1CCNC(=O)Cn1nc(-c2ccccc2)ccc1=O` (stereo unspecified), -25.2%; under `COc1cccc(Nc2ncc3ncc(=O)n(C4CC4)c3n2)c1`, -14%. With `Cc1ccc(C(=O)N/N=C/c2cc(C)n(-c3ccc(Br)cc3)c2C)cc1[N+](=O)[O-]`, the “activity, negative = inhibition” value is -28.2%. As to `CCCC(=O)Nc1cccc(Oc2nc(C)cc(C)c2C#N)c1`, the AC50 is 17.8 µM (active). On to `CCN(c1nc(N)c(C(=O)N=C(N)N)nc1Cl)C(C)C`, for which the “activity, negative = inhibition” value was -25.6%. In the case of `O=[N+]([O-])c1ccccc1N/N=C/c1c[nH]c2ccccc12`, the AC50 is 10 µM (active). As to `Cc1cccc(OC(=O)CN2C(=O)C3C4CCC(C4)C3C2=O)c1C` (stereo unspecified), the AC50 is 3.98 µM (active). Consider `O=[N+]([O-])c1ccc2ncccc2c1CCc1c([N+](=O)[O-])ccc2ncccc12`, for which the activity, negative = inhibition is 39.5% [at 11.4 µM]. Same read-out and setting: under `CCN(CC)S(=O)(=O)c1ccc(OC)c(NC(=O)c2cc([N+](=O)[O-])ccc2Cl)c1` stands -26.7%.

In the case of `O=C(CSc1nc2ccccc2s1)N1c2ccccc2Sc2ccc(C(F)(F)F)cc21`, the AC50 is 4.47 µM (active). For `O=C(CS(=O)(=O)c1cccc(Cl)c1)Nc1ccccc1Cl`, the AC50 is 2.51 µM (active). As to `CCOC(=O)C1=C(COc2ccc(F)cc2Cl)NC(=O)NC1c1cc(C)ccc1C` (stereo unspecified), the AC50 was 7.08 µM (active). On the same count and under the same terms, under `O=C(NCCCN1CCc2ccccc2C1)Nc1ccc(Cl)cc1` stands 15.8 µM (active). As for `O=C(NC1CCCCC1)c1sc(=S)n2c1[nH]c(=O)c1ccccc12`, the AC50 was 4.47 µM (active). The same measure, in the same setting: under `Cc1ccc(NC(=S)Nc2ccc(Br)cc2)cc1` stands 0.562 µM (active). On to `COc1ccc2[nH]cc(CCNc3cc(-c4ccccc4OC)ncn3)c2c1`, for which the AC50 was 3.16 µM (active). With `CCOc1ccc(CCNC(=O)C2CCN(S(=O)(=O)CC)CC2)cc1OCC`, the “activity, negative = inhibition” value was -24.6%. On the same count and under the same terms, under `Cc1cnc(CNc2nc(-c3ccoc3)nc3ccccc23)cn1` stands -27.9%; under `Cc1cc(Cc2c(C)c(C)c(Cc3cc(C)cc(C(C)(C)C)c3O)c(C)c2C)c(O)c(C(C)(C)C)c1`, 37.4% [at 11.4 µM]. Turning to `O=[N+]([O-])c1ccc(C=Nc2ccc(Cl)cc2Cl)s1`, the AC50 was 7.08 µM (active). On to `C=CCNC(=O)c1ccccc1Cl`, for which the “activity, negative = inhibition” value is 1.46%. For the molecule `Cc1ccc(CN2CC34C=CC(O3)C(C(=O)NCc3ccco3)C4C2=O)cc1` (stereo unspecified), the AC50 was 14.1 µM (active). For the molecule `Cc1ccc(C2NC(c3ccc(C)cc3)C(C)C(=NO)C2C)cc1` (stereo unspecified), the AC50 was 0.562 µM (active). On to `Cc1cc(Cl)ccc1Oc1ncnc2oc(-c3ccccc3)cc12`, for which the AC50 is 1.12 µM (active). `N=c1n(-c2ccccc2)c(O)cc(=O)n1-c1ccccc1`: the “activity, negative = inhibition” value was -21.2%. As for `O=C(O)[C@@H]1[C@@H](C(=O)NCc2ccncc2)[C@@H]2C=C[C@@H]1O2`, the “activity, negative = inhibition” value was 9.32% [at 11.4 µM].

For the molecule `CC1=CC(=O)C=CC1(C)C(Cl)(Cl)Cl` (stereo unspecified), the concentration at half-maximal activity (AC50) is 25.1 µM (active). As for `CCCCNC(=S)NNC(=O)CCn1nc(C)c(Br)c1C`, the AC50 is 11.2 µM (active). In the case of `O=C(NCCCCc1ccccc1)C1CC(c2ccccc2[N+](=O)[O-])=NO1` (stereo unspecified), the AC50 was 7.08 µM (active). Regarding `CCC/C=C(\CCC)C(NS(=O)(=O)c1ccc(-c2ccccc2)cc1)c1ccc(C(=O)OC)cc1` (stereo unspecified), the AC50 was 1.26 µM (active). Regarding `Cc1ccc(-c2nn3c(C)nnc3c3ccccc23)cc1S(=O)(=O)NCc1ccccc1`, the AC50 is 5.01 µM (active). Turning to `CCOC(=O)N/N=C1/C[C@@H](O)[C@@H](O)[C@@H]2[C@@H]3C(=O)N(CC)C(=O)[C@H]3CC[C@H]12`, the activity, negative = inhibition is -7.53% [at 11.4 µM]. For `Cc1cccc(NC(=S)NNC(=O)CC(C)O)c1C` (stereo unspecified), the “activity, negative = inhibition” value was -0.296%. As for `COc1ccccc1CNc1ncnc2ccc(-c3cccc(C#N)c3)cc12`, the AC50 was 5.01 µM (active). Still for that read-out and setting: under `CC(C(=O)Nc1ccccc1Sc1ccccc1)N(c1ccccc1)S(C)(=O)=O` (stereo unspecified) stands 4.47 µM (active).

In the case of `O=[N+]([O-])c1ccc2c(c1)S(=O)c1ccccc1-2` (stereo unspecified), the activity, negative = inhibition is 14.6% [at 11.4 µM]. Same read-out and setting: under `O=C(O)c1cc(-c2ccc3cc4c(cc3c2)OCO4)nc2ccccc12` stands 35.1% [at 11.4 µM]; under `CCCCOc1cc(C(=O)NCCN(CC)CC)c2ccccc2n1`, -23.7% [at 25.6 µM].

Turning to `CC(C)CN(CC#N)CC(C)C`, the activity, negative = inhibition was 2.34% [at 11.4 µM].

For the origin of these results see PubChem BioAssay AID1851 (National Center for Advancing Translational Sciences (NCATS), 2009).
